MARV entry inh = inhibitors of Marburg virus binding or cell entry | Marburg virus pseudotyped entry inhibition, cell reporter | actives 1.8% (n = 300,000) | Potency, µM (series often up to 37.8 µM), hits mostly inhibitors | AID 540276; calls by dose curve; tested in HEK293 cells
Lassa entry inh = inhibitors of Lassa virus binding or cell entry; actives 1.2% (n = 300,000); AID 540256; Potency, µM (top dose mostly 37.9 µM), usual class: inhibitors; Lassa virus pseudotype entry inhibition, cell reporter; calls by dose curve; tested in HEK293 cells; further: nearly all actives have a fitted effect of over 50% in size
FMDV antiviral = blocks foot and mouth disease virus; FMDV antiviral cell-based qHTS; Potency, µM (doses to about 57.9 µM), usual class: inhibitors; actives 1.2% (n = 410,000); AID 1159524; calls by dose curve; tested in HEK293T cells; further: read-out not given here; nearly all actives have a fitted effect of over 45% in size
Sm TGR inh = S. mansoni TGR enzyme inhibition; purified TGR, DTNB reduction, TNB absorbance 405 nm; Potency, µM (series often up to 114 µM), usual class: inhibitors; actives 3% (n = 360,000); further: nearly all actives have a fitted effect of over 60% in size
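TGR 20 nM + NADPH 100 uM (dispensed conc.), cpd preinc 15 min RT; start with NADPH (500 uM addition) then DTNB (15 mM addition). Kinetic TNB absorbance, 405 nm filter. Four-parameter Hill fit across titration.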
HCV inh = blocks hepatitis C virus; Huh7.5.1 HCVcc-Cre infection, luciferase reporter, 44 h; Potency, µM (highest dose often 41.8 µM), most hits filed as inhibitors; actives 3.4% (n = 340,000)
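Infectious HCV cell culture screen: compound-treated cells (1,000/well, pre-plated 4 h) are infected with HCVcc-Cre at roughly 0.5 moi and grown 44 h. Infection is quantified by luciferase signal after 15 min substrate incubation at room temperature.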
RE007 growth inh = less growth of the S. pombe RE007 Vpr strain. S. pombe RE007 Vpr strain, BacTiter-Glo ATP luminescence, 24 h. Potency, µM (series often up to 92.2 µM), actives largely listed as inhibitors. actives 0.21% (n = 360,000); active means well fitted falling curve with a large enough effect; inconclusive means small, poorly fitted or top-dose-only effect; inactive means no such curve, though single readings can be large or run the other way; further: nearly all actives have a fitted effect of over 50% in size
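Fission yeast strain RE007, carrying one chromosomally integrated HIV-1 vpr copy, was seeded at OD 0.01 in PMG+AL medium with 23 nL pinned compound. After 24 h at 30 °C and 99% humidity, viability was read by BacTiter-Glo luminescence.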
Numbers stand for hits; – = inactive; ? = inconclusive; · = not tested or not shown; ! = a repeat was not active; [ ] = another dose, or the depositor's remark. Shown are actives, neighbours in structure and some others; about 7.2% of the full set was active somewhere. Unless noted, the call rests on the fitted dose curve; in most records, active means well fitted curve in the direction sought with a large enough effect; inconclusive means small, poorly fitted or top-dose-only effect, or another doubt; inactive means no such curve, though single readings can be large; an effect the other way counts as inactive or inconclusive.

SMILES | MARV entry inh | Lassa entry inh | FMDV antiviral | Sm TGR inh | HCV inh | RE007 growth inh
c1ccc(-c2noc(-c3ccc4c(c3)OCO4)n2)cc1 | ? | ? | 14µM | · | – | –
N#Cc1ccc(C(=O)Nc2ccc3c(c2)N(C2CCCC2)C(=O)c2ccccc2S3)cc1 | · | ? | – | – | · | ·
COc1cccc(NC(=O)CSc2nc(C)c(Cc3ccccc3)c(=O)[nH]2)c1 | – | – | – | – | · | ·
O=S(=O)(c1ccc(NC(=S)NCCC(c2ccccc2)c2ccccc2)cc1)N1CCOCC1 | 10µM | 3.55µM | ? | – | ? | –
CCOc1ccc(CN(C)C(C)C(=O)Nc2ccc([N+](=O)[O-])cc2Cl)cc1OC (configuration not stated) | ? | – | 22.4µM | – | – | –
COc1ccc(CCNC(=O)C2CCN(c3nc4ccccc4nc3C(F)(F)F)CC2)c(OC)c1 | · | – | – | – | · | ·
COc1ccc(CNC(=O)Cn2c(=O)n3nc(-c4cccc(F)c4)nc3c3ccccc32)cc1OC | · | – | – | – | · | ·
O=C1CCCCCN1Sc1ccccc1 | – | – | – | – | – | 12.6µM
COc1ccc(CCNC(=O)CSc2nnc(-c3ccccc3)c3ccccc23)cc1OC | – | – | ? | – | – | –
N=C1SCC(=O)N1c1ncc(Cc2ccccc2Cl)s1 | ? | ? | – | – | – | ?
COc1cc(C(=O)Nc2ccccc2N2CCCCC2)cc(OC)c1OC | – | ? | ? | – | ? | –
O=C(/C=C/c1ccccc1)c1ccc(O)cc1O | · | · | – | · | · | ·
O=C(/C=C/c1ccc(O)cc1)c1ccc(O)cc1O | 10µM! | ? | ? | – | – | –[18.4 µM]
COc1cc(CC(=O)Nc2ccccc2N2CCOCC2)cc(OC)c1OC | – | – | – | – | – | –
OC(CN1CC=C(/C=C/c2ccc(Br)cc2)CC1)c1ccccc1 (configuration not stated) | 11.2µM | – | – | ? | ? | –
COc1ccc(CCNC(=O)CSc2ccc(-c3ccco3)nn2)cc1OC | ? | ? | – | 18µM | – | –
Cc1ccc(C2CC(c3cccs3)=NN2C(=O)CCl)cc1 (configuration not stated) | ? | ? | 17.8µM | 2.51µM | 2.82µM | –
COc1cc(C(=O)NC(=S)Nc2ccccc2N2CCCC2)cc(OC)c1OC | · | · | – | – | 11.2µM | –
CCOC(=O)NC(NC(=S)Nc1ccc(OC)cc1)C(Cl)(Cl)Cl (configuration not stated) | ? | ? | – | – | – | –
COc1ccc(C2C(C(=O)Nc3ccc(C)cc3C)=C(C)Nc3nc(SCc4cccc(C)c4)nn32)c(OC)c1 (configuration not stated) | – | – | – | – | · | ·
O=c1c(CCc2ccccc2)nc2cnc(N3CCNCC3)nc2n1C1CC1 | · | · | – | · | · | ·
COc1ccc(C(=O)Nc2ccccc2N2CCOCC2)cc1Br | – | – | – | – | – | –
COc1ccc(OCCNC(=O)c2ccccc2OCC(=O)Nc2ccc(NC(C)=O)cc2)cc1 | 7.1µM | ? | ? | – | ? | –
COc1ccc(/C=C2\Sc3ccc(C(=O)N4CCN(Cc5ccccc5)CC4)cc3N(C)C2=O)cc1OC | · | · | 12.6µM | – | 3.55µM | –
O=C(CSc1ccc(-c2ccco2)nn1)Nc1ccccc1 | – | ? | – | 7.1µM | ? | –
COc1ccc(CCNC(=O)CSc2nnc(-c3ccco3)c(-c3ccco3)n2)cc1OC | · | · | · | 2.2µM | · | ·
COc1ccccc1C1CN(CC(=O)N[C@H]2CCCCNC2=O)Cc2ccccc2O1 (some centres not stated) | · | · | – | · | · | ·
COc1ccc(Br)cc1CN(C)C(C)C(=O)Nc1cc([N+](=O)[O-])ccc1OC (configuration not stated) | 14.1µM | – | – | – | ? | –
Nc1cc2nc3ccccc3oc-2cc1=O | · | · | – | 15.8µM | – | 63.1µM
COc1ccc(NC(=S)NC(NC(=O)c2ccc(Cl)cc2Cl)C(Cl)(Cl)Cl)c([N+](=O)[O-])c1 (configuration not stated) | ? | – | · | – | ? | –

High-throughput results (PubChem)
